T1: UNK ZnF1-3 (human, UniProt Q9C0B0 31-174)
T1 sequence: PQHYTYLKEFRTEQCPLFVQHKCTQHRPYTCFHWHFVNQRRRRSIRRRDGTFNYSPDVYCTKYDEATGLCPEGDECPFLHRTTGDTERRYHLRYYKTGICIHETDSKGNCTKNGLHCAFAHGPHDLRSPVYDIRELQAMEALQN

B1: 18916218_18916338_822_CDS_ENSMUSG00000020160_ENSMUST00000068264|mouse|control|control (ssRNA)
RNA: GGGAGUUCUACAGUCCGACGAUCGUGCGGGUACUGAUGCGAGUGCAGAGGAGGCCCGUGGUUCAGGUGGUGGACCGGUUGCAUGGACCUGGCUGCAUGCGGGUCCCCAUACAUCGUGGAGGGGAUGCCUACUCCAUCCAUACCCAACAGAGGAUUGAGCAUCA
B2: chr11:2981123:2981124:-_ENSG00000205531_ENST00000380542|hu_mus|FALSE|FALSE (ssRNA)
RNA: GGGAGUUCUACAGUCCGACGAUCCUUGUACGUUUUCGUCAGGACAGGAUUGGUGAAGUAGUCGUUGGGUUCAAAGUGAAACUCUAGCACAAAAGACAUAGGUUGUCCAGGGUCUGAAAACUUCACUUUAAUAUCCUGCAGAUGCAACAGAGGAUUGAGCAUCA
B3: chr6:155153589:155153590:+_ENSG00000213079_ENST00000417268|hu_hu|motif|central (ssRNA)
RNA: GGGAGUUCUACAGUCCGACGAUCAGUAACAUUGUCUACGCUUUGUCUUCCAGGAGCUAAAAAAGGUCUUUCUGGUUGACGGAAAAUAUCUCCUGGAGGAAAAGGUCCACGGGGUGGUGGAUGAAGAGCUGAAUCAAGUACCGACAACAGAGGAUUGAGCAUCA
B4: chr1:161298228:161298229:+_ENSG00000143252_ENST00000367975|hu_hu|motif|central (ssRNA)
RNA: GGGAGUUCUACAGUCCGACGAUCCAUGGGAAGAGACCAACUGUAGAUAGUAAUGUGGGGAGACAGAGGACGGUUUGAACCGGUAUUCUUAUUCCAGAACCGCUCCAUCUCUUCUUUGGCCGUGGUUCCCAAAGGAACAGCAUUCAACAGAGGAUUGAGCAUCA
B5: 32561585_32561705_2007_CDS_ENSG00000100852_ENST00000539826|human|control|control (ssRNA)
RNA: GGGAGUUCUACAGUCCGACGAUCUAGUUCUUGGGCAAGGCCAUCCUUCCCUAAAAUAAAAAGGUUAACUUUAUCUAUAUUGGUACUAUCGUGAUAUAAUCUUAAGCGGCCAUGAUCCAACUGUAAAAGACUACUAGCAAGUAACAACAGAGGAUUGAGCAUCA
B6: chr3:139076767:139076768:-_ENSG00000184432_ENST00000507777|hu_mus|motif|central (ssRNA)
RNA: GGGAGUUCUACAGUCCGACGAUCACUUUAAUCAUCCAGAAUAUCUUCAUCCAGAUUAAUGUCUGUUGUGUCAAUAUCCUCGGAUUCCAAGUUAUCCAAAUCAACUUCUAGUUCUAGUAAACUCUUUUCUUCUUUGUGGGUAGUCAACAGAGGAUUGAGCAUCA
B7: chr1:58468927:58468928:-_ENSMUSG00000026034_ENSMUST00000148330|mus_mus|mus_mus_mus_hu_False|1_68 (ssRNA)
RNA: GGGAGUUCUACAGUCCGACGAUCAAUUACUGAAAAAGAUGUUCAUUACCUUAGCUAUGUACUUAAUUUAAUAAAGCACCCAAACAAAAUAAACAUGGCAAUAUAAAAAUGUUAAGAAUUUACAAAGCUGUACAAAAAGACUGACAACAGAGGAUUGAGCAUCA
B8: chr5:38529146:38529147:-_ENSMUSG00000029126_ENSMUST00000031009|mus_mus|FALSE|FALSE (ssRNA)
RNA: GGGAGUUCUACAGUCCGACGAUCAGAAAAGCUAAAGUAGCCCUGGCUUACCCAAAAUUACAUUUCACUUUGCCCACUGGCUAAUAAAACAAAACAAAACAAAACAAAAAACCCAAACUGCACCUGCAUUCAGGGCUGUACGUGCAACAGAGGAUUGAGCAUCA
B9: chr10:33190432:33190433:-_ENSG00000150093_ENST00000302278|hu_mus|hu_hu_hu_mus_True|28_68 (ssRNA)
RNA: GGGAGUUCUACAGUCCGACGAUCUACAUUUUCCAAACCUGCAUGUGAAUAAAACCCUGGCCACAGAGCCCUAAAGCUACCCUACUGUGACUAAGAUGCUGCUGCUGUUGCAUUCAGGUUGCAAAAUCCGCCUGAGUAGGAUUCCAACAGAGGAUUGAGCAUCA
B10: chr1:58468927:58468928:-_ENSMUSG00000026034_ENSMUST00000148330|mus_mus|mus_mus_mus_hu_False|58_68 (ssRNA)
RNA: B7 RNA with C78U, C80U, C84A, A137U, G138A, G142U
B11: chr15:100049815:100049816:+_ENSMUSG00000023026_ENSMUST00000100203|mus_mus|motif|central (ssRNA)
RNA: GGGAGUUCUACAGUCCGACGAUCAAUGAGUUAAUAGAACACUGUCCAGCCAGAUGUUAAAUUUAAAAAUGUAUAUCGGACCGGAUUUCAAAUAAAUAAAAAAACCUUUAUACAUAAUUACACAGUACUAUAGUUUGAAUUGGACAACAGAGGAUUGAGCAUCA
B12: chr5:38529174:38529175:-_ENSMUSG00000029126_ENSMUST00000031009|mus_mus|FALSE|FALSE (ssRNA)
RNA: GGGAGUUCUACAGUCCGACGAUCGAAAAGCUAAAGUAGCCCUGGCUUACCCAAAAUUACAUUUCACUUUGCCCACUGGCUAAUAAAACAAAACAAAACAAAACAAAAAACCCAAACUGCACCUGCAUUCAGGGCUGUACGUGCCAACAGAGGAUUGAGCAUCA
B13: chr15:100049815:100049816:+_ENSMUSG00000023026_ENSMUST00000100203|mus_hu|motif|central (ssRNA)
RNA: GGGAGUUCUACAGUCCGACGAUCAAUGAGUUAAUAGAACACUGUCCAGCCAGAUGUUAAAUUUAAAAACGUAUAUCGGGUCGGACUUCAAAUAAAUAAAAAAACUUUAUACAUAAUUACACAGUACUGUAGUUUGAAUUUGACCAACAGAGGAUUGAGCAUCA
B14: chr1:58468927:58468928:-_ENSMUSG00000026034_ENSMUST00000148330|mus_mus|mus_mus_mus_hu_False|28_68 (ssRNA)
RNA: B7 RNA with U109G, G110C, U112A, A113U, G115C, A137U, G138A, G142U
B15: chr1:58468927:58468928:-_ENSMUSG00000026034_ENSMUST00000148330|mus_mus|mus_mus_mus_hu_False|68_68 (ssRNA)
RNA: B7 RNA with A137U, G138A, G142U
B16: chr15:100049815:100049816:+_ENSMUSG00000023026_ENSMUST00000100203|mus_hu|FALSE|FALSE (ssRNA)
RNA: B13 RNA with G77U, G78A, G82U, G83A
B17: chr1:58468927:58468928:-_ENSMUSG00000026034_ENSMUST00000148330|mus_mus|mus_mus_mus_hu_False|18_68 (ssRNA)
RNA: B7 RNA with U118A, U119A, C122A, A123C, A124U, A125U, G126A, A137U, G138A, G142U
B18: 28740388_28740508_4059_3pUTR_ENSMUSG00000048271_ENSMUST00000114884|mouse|control|control (ssRNA)
RNA: GGGAGUUCUACAGUCCGACGAUCUUUGAGCUGGUAACAUUCUUUCCUGAAUCUAAAACUCUGUGACCAAUCACAUAGCAGGAUCACGAAGAACAAGGUCUACAUGCAUUAUAAGCACUCGGAAACAAAAGAACACGAGAACAGCAACAGAGGAUUGAGCAUCA
B19: chr7:149068622:149068623:-_ENSMUSG00000025139_ENSMUST00000001950|mus_hu|mus_mus_mus_hu_False|58_98 (ssRNA)
RNA: GGGAGUUCUACAGUCCGACGAUCGUGAGGCCUCUGAGUGAGGUUCCUGGUCUGUCCUGGGUUAGAGUUGUUAAUAUCACUAAGUGGACCAUCUAGAACGUUCCAGUCCCGCCUGACACCUUCAUUCCCAAUGGAGAAGAAAUCCAACAGAGGAUUGAGCAUCA
B20: chr14:21343309:21343310:-_ENSMUSG00000021816_ENSMUST00000161445|mus_hu|motif|central (ssRNA)
RNA: GGGAGUUCUACAGUCCGACGAUCAGGAUCGGACCAUAACAAGUCACACAUUGGUCCAAAUGCAGGUGGCUCUUUGAAUCGGUCGGAUCUCCUAAUAUCAUCCAGUGUGUGUAUUUCUGGUGAAAGUCCACCAUGAACACAAAGCAACAGAGGAUUGAGCAUCA
B21: chr1:78194255:78194256:-_ENSG00000077254_ENST00000357428|hu_mus|motif|central (ssRNA)
RNA: GGGAGUUCUACAGUCCGACGAUCAUUGCUGUCCUCAGGAAAGCCUUUGGAGCCACUCUCAUUUUCUGCUUUCUCGCUGCUGCGGCAAGACUCGCACGACUGAAAAUCCACAUCUGACUGGCUCUUCUCUUCCUCCACCGUCUCCAACAGAGGAUUGAGCAUCA
B22: chr7:128503047:128503048:+_ENSG00000128524_ENST00000249289|hu_mus|FALSE|FALSE (ssRNA)
RNA: GGGAGUUCUACAGUCCGACGAUCGGUGGUAUCCUUCUCCACUACCAGGAAAUUAGGGUGGCGGUUCUUGUUUAGCUCCCCUAUGCCGCCCAACAGGAAACCAGUCACCGUGUCCUCGUCUCCAAUCACCGCGAUUAGCUUACCCAACAGAGGAUUGAGCAUCA

Residue numbers refer to the chain shown, from its start. Whole data set: some 24,000 sequences, median “enrichment r” near 0.99, cut for the highest 2% near 3.7. The sample as a whole holds a higher share of the highest values than the screen did.

The target of this test is T1, UNK ZnF1-3. The test is described as follows: nsRBNS (natural sequence RNA bind-n-seq); RBNS binding buffer (assumed for nsRBNS): 25 mM Tris pH 7.5, 150 mM KCl, 3 mM MgCl2, 0.01% Triton X-100, 500 ug/ml BSA, 20 U/ml SUPERase-In, 4 C; UNK is unkempt and MSI1 is Musashi-1; names of the RNAs are library labels; protein concentration not given here; high values mean tight binding.
In turn, B1 gave a binding signal of 0.98 enrichment R.

Molecule B2 showed a binding signal of 0.872 enrichment R. For the molecule B3, the binding signal was determined as 0.663 enrichment R.

With B4, the binding signal is 1.08 enrichment R. The result for B5 reads 1.31 enrichment R; that for B6, 0.449 enrichment R. The molecule B7 had a binding signal of 1.68 enrichment R. As to B8, the binding signal was determined as 4.49 enrichment R. The figure for B9 is 1.01 enrichment R; for B10 it is 3.76 enrichment R; for B11 it is 2.23 enrichment R.

Molecule B12 displayed a binding signal of 1.5 enrichment R. Regarding B13, the binding signal worked out at 4.96 enrichment R. Molecule B14 yielded a binding signal of 0.868 enrichment R. The figure for B15 is 1.87 enrichment R; for B16 it is 1.95 enrichment R. The molecule B17 had a binding signal of 3.68 enrichment R. B18 came in with a binding signal of 1.22 enrichment R. As for B19, the binding signal amounted to 0.755 enrichment R. The molecule B20 came in with a binding signal of 0.921 enrichment R. On to B21, for which the binding signal was found to be 0.703 enrichment R. The molecule B22 displayed a binding signal of 0.494 enrichment R.

For the origin of these results see paper PMC12136788.
